# Reference: PubChem BioAssay (Tox21)
# Inconclusive results are not listed. Values without a mark were called inactive. Active and inactive are the calls of the source. Unless noted, calls come from the whole dose curve.
# Test: p53 small molecule agonists, cell-based qHTS assay: qHTS cell viability counter screen (AID 1963581); note: nearly all actives have a fitted effect of over 45% in size
# Conditions: p53RE-bla HCT-116 viability, ATP luminescence, 16 h; series mostly up to 66 µM; activity change, negative = cytotoxicity: at the top concentration
# Summary of the method: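 Cytotoxicity read-out: ATP-based luminescence (CellTiter-Glo, 30 min RT) measured in the same wells as the p53 reporter assay, HCT-116 p53RE-bla cells, 16 h compound exposure at 37 C.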
# % is set by controls: 0 for no effect and ±100 for the full control effect.
Compound,"activity change, negative = cytotoxicity",Potency
Nc1nc(=O)n([C@@H]2O[C@H](CO)[C@@H](O)[C@@H]2F)cc1I,0.176% [at 30.3 µM],–
Cc1cc(C)cc(O)c1,–,inactive
COc1cc(C(=O)N2CCOCC2)cc(OC)c1OC,-0.794% [at 30.3 µM],–
CCCO,1.83%,–
CC12CCC(C1)C(C)(C)C2O (stereo not drawn),19.5%,–
[O]=[Zr],-0.431%,–
C1CCC(SSC2CCCCC2)CC1,-11.1%,–
CCCC[C@H]1CN(CC2CCOCC2)C(=O)OC12CCN(C1(C)CCN(C(=O)c3c(C)ncnc3C)CC1)CC2,-6.49%,–
Cc1ccccc1S(=O)(=O)O,11.1%,–
NC(=O)c1ccc(N)cc1,-1.81%,–
FC(F)(F)C(Cl)Br (stereo not drawn),–,inactive
CCCCCCCCSCCO,1.94%,–
Cc1ccccc1C(N)=O,0.43%,–
CC12CC3CC(C)(C1)CC(N)(C3)C2,5.54% [at 30.3 µM],–
O[C@@H]([C@H](O)[C@H](O)CBr)[C@H](O)CBr,4.87%,–
CCOc1ccc(N)c([N+](=O)[O-])c1,0.234%,–
CC(=O)NCc1c(I)c(NC(C)=O)c(I)c(C(=O)O)c1I,-7.82% [at 30.3 µM],–
Nc1cc([N+](=O)[O-])ccc1Cl,-19.1%,–
Cc1c(C(=O)c2c[nH]n(C)c2=O)ccc(S(C)(=O)=O)c1C1=NOCC1,-9.69% [at 30.3 µM],–
CC(C[N+](C)(C)C)OC(N)=O (stereo not drawn),-1.19% [at 30.3 µM],–

Compound,"activity change, negative = cytotoxicity",Potency
O=S(=O)(O)c1ccccc1O,1.97%,–
Cc1cccc(N(C)C)c1,13.2%,–
OCC1CCC(CO)CC1 (stereo not drawn),0%,–
C=CCOC(=O)CCCCCC,0.444%,–
CCN(CC)S(=O)(=O)c1ccc(C(=O)O)cc1,-13.5% [at 30.3 µM],–
NNS(=O)(=O)c1ccc(Oc2ccc(S(=O)(=O)NN)cc2)cc1,-9.8%,–
O=Cc1ccc(C(=O)O)cc1,4.78%,–
COCCOCCOCCOCCOC,-13.5%,–
C=C(C)[C@H]1CC=C(C)CC1,-18%,–
CC(C)C1CCC(O)CC1 (stereo not drawn),1.51%,–
C=CC(C)(CCC=C(C)C)OC(=O)CC (stereo not drawn),-0.134%,–
[O-][n+]1ccc(Cl)cc1,-5.94%,–
CC(C)CCO,-3.72%,–
O=C(O)CCS,8.36%,–
Cc1cc(C)c(N=Nc2c(O)c(S(=O)(=O)O)cc3cc(S(=O)(=O)O)ccc23)cc1C,-0.59% [at 5.99 µM],–
Cc1ccc(Nc2ccc(O)c3c2C(=O)c2ccccc2C3=O)cc1,1.25%,–
C1=COCCC1,-19.7%,–
NCCNCCN,–,inactive
CC(=O)N1C[C@H](O)C[C@H]1C(=O)O,-1.4% [at 30.3 µM],–

# Test: p53 small molecule agonists, cell-based qHTS assay (AID 1963582; active = well fitted activation curve with a large enough effect in the signal ratio in the repeat runs, not every such curve was filed as active; the % refers to the signal ratio)
# Conditions: HCT-116 p53RE-bla reporter, beta-lactamase FRET ratio, 16 h; series mostly up to 66 µM; activation: at the top concentration
# Summary of the method: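 Fluorescence intensity read-out of a beta-lactamase reporter under a p53 response element. Cells were exposed to DMSO-dissolved compounds for 16 h at 37 C, then developed with FRET substrate for 2 h at RT.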
Compound,activation,Potency
Nc1nc(=O)n([C@@H]2O[C@H](CO)[C@@H](O)[C@@H]2F)cc1I,5.02% [at 30.3 µM],–
Cc1cc(C)cc(O)c1,–,inactive
COc1cc(C(=O)N2CCOCC2)cc(OC)c1OC,0.644% [at 30.3 µM],–
CCCO,1.99%,–
CC12CCC(C1)C(C)(C)C2O (stereo not drawn),5.18%,–
[O]=[Zr],-6.54%,–
C1CCC(SSC2CCCCC2)CC1,0.141%,–
CCCC[C@H]1CN(CC2CCOCC2)C(=O)OC12CCN(C1(C)CCN(C(=O)c3c(C)ncnc3C)CC1)CC2,-2.25%,–
Cc1ccccc1S(=O)(=O)O,-1.21%,–
NC(=O)c1ccc(N)cc1,0.0658%,–
FC(F)(F)C(Cl)Br (stereo not drawn),–,inactive
CCCCCCCCSCCO,-2.69%,–
Cc1ccccc1C(N)=O,3.72%,–
CC12CC3CC(C)(C1)CC(N)(C3)C2,-2.42% [at 30.3 µM],–
O[C@@H]([C@H](O)[C@H](O)CBr)[C@H](O)CBr,-0.497%,–
CCOc1ccc(N)c([N+](=O)[O-])c1,3.73%,–
CC(=O)NCc1c(I)c(NC(C)=O)c(I)c(C(=O)O)c1I,-3.79% [at 30.3 µM],–
Nc1cc([N+](=O)[O-])ccc1Cl,-0.167%,–
Cc1c(C(=O)c2c[nH]n(C)c2=O)ccc(S(C)(=O)=O)c1C1=NOCC1,-2.41% [at 30.3 µM],–
